# Screening data: PubChem, National Center for Advancing Translational Sciences (NCATS)
# Compounds with a hit are over-represented: about 3.4% of the library has one in this group of screens.
# AmpC inh no detg = qHTS Inhibitors of AmpC Beta-Lactamase (assay without detergent); P00811; AmpC nitrocefin hydrolysis, absorbance 480 nm, 0.0001% Triton; Potency, µM (highest dose often 57.1 µM), for the others: top-dose activity change, negative = inhibition, hits mostly inhibitors; actives 0.52% (n = 330,000); AID 485341, 2010;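 note: plate controls were no compound for no effect and no enzyme for full effect; nearly all actives have a fitted effect of over 20% in size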
# Target sequence (P00811 whole entry, looked up): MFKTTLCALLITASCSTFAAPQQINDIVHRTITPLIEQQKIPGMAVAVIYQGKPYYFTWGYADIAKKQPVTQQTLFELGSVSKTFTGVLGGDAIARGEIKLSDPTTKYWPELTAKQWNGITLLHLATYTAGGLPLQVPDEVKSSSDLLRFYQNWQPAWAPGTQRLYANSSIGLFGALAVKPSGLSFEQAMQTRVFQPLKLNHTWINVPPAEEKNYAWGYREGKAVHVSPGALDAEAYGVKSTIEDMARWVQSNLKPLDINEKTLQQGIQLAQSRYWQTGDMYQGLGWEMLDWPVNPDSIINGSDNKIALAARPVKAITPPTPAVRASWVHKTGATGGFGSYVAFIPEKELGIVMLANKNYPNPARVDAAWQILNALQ
#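 20 mM phosphate pH 7.0 + 0.01% (detergent screen) or 0.0001% Triton X-100; 5.3 nM AmpC reagent; cpd preinc 15 min RT; nitrocefin (800 uM stock) to start; A480 q20 s × 4 min; Activity was normalised to no-enzyme and no-compound control wells.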
# Giardia FBPA inh = qHTS Assay for Inhibitors of Fructose-1,6-bisphosphate Aldolase from Giardia Lamblia | actives 0.71% (n = 290,000) | Potency, µM (titrated, usually from 59.6 µM), without a hit: at the highest dose activity, negative = inhibition, actives largely listed as inhibitors | purified Giardia FBPA | A8B2U2 | AID 2451, 2010; note: nearly all actives have a fitted effect of over 55% in size
# Target sequence (A8B2U2 whole entry, looked up): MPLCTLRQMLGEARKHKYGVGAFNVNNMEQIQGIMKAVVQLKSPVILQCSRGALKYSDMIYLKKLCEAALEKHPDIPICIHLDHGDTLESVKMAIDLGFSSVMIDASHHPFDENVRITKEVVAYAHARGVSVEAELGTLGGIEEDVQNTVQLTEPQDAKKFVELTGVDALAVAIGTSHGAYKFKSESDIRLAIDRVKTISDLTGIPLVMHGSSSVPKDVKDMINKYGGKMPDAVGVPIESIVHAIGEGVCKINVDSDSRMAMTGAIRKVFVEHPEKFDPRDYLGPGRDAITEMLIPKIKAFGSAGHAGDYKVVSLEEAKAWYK
#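 40 nM FBPA preincubated 10 min at RT with compound (up to 57.5 uM final), then substrate plus GAPDH/TPI/NAD/arsenate coupling and diaphorase/resazurin added. Fluorescence read after 20 min at RT, 525/598 nm.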
# Sm TGR block = qHTS Assay for the Inhibitors of Schistosoma Mansoni Peroxiredoxins; Potency, µM (series often up to 114 µM), for the others: at the top dose activity change, negative = inhibition, actives largely listed as inhibitors; actives 3% (n = 360,000); purified TGR, DTNB reduction, TNB absorbance 405 nm; note: nearly all actives have a fitted effect of over 60% in size
#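 Kinetic colorimetric format: TGR-catalysed, NADPH-driven DTNB reduction monitored via TNB absorbance. Enzyme dispensed at 20 nM; compound exposure 15 min at room temperature before reaction start.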
# AmpC detergent = qHTS Inhibitors of AmpC Beta-Lactamase (assay with detergent); AID 485294, 2010; Potency, µM (doses to about 114 µM), inactives show at the top dose activity change, negative = inhibition, actives largely listed as inhibitors; AmpC hydrolysis of nitrocefin, absorbance 480 nm, 0.01% Triton; actives 0.041% (n = 370,000); P00811;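 note: 0% = no-compound wells and -100% = no-enzyme wells; nearly all actives have a fitted effect of over 25% in size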
#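 AmpC (5.3 nM in the dispensed reagent) in 20 mM phosphate pH 7.0 with 0.01% (detergent screen) or 0.0001% Triton X-100 was preincubated with compounds for 15 min at room temperature. Nitrocefin was then added from an 800 uM solution, and hydrolysis was followed at 480 nm.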
# RE007 growth inh = qHTS Assay for Inhibitors of the HIV-1 protein Vpr; S. pombe RE007 Vpr strain, BacTiter-Glo ATP luminescence, 24 h; Potency, µM (series often up to 92.2 µM), for inactives: at the top dose activity change, negative = less growth, hits mostly inhibitors; actives 0.21% (n = 360,000); AID 651644, 2012; active = well fitted falling curve with a large enough effect; inconclusive = small, poorly fitted or top-dose-only effect; inactive = no such curve, though single readings can be large or run the other way; note: nearly all actives have a fitted effect of over 50% in size
#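 Fission yeast strain RE007, carrying one chromosomally integrated HIV-1 vpr copy, was seeded at OD 0.01 in PMG+AL medium with 23 nL pinned compound. After 24 h at 30 °C and 99% humidity, viability was read by BacTiter-Glo luminescence.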
# Active calls of the source: *; u = inconclusive; x = not tested or not shown; [ ] = remark or other dose. Unless noted, calls come from the whole dose curve; as a rule, active = well fitted curve in the direction sought with a large enough effect; inconclusive = small, poorly fitted or top-dose-only effect, or another doubt; inactive = no such curve, though single readings can be large; an effect the other way counts as inactive or inconclusive. Unless noted, % is set by controls: 0 for no effect and ±100 for the full control effect; potency is the fitted concentration of half-maximal effect.
SMILES,AmpC inh no detg,Giardia FBPA inh,Sm TGR block,AmpC detergent,RE007 growth inh
CC1=C(/C=C/C(C)=C/C=C/C(C)=C/C(=O)O)C(C)(C)CCC1,73%,-4%,35µM*,-10%,-2%[18.4 µM]
O=C(Nc1ccc(Cl)cc1C(=O)O)c1ccc2c(c1)C(=O)N(Cc1ccco1)C2=O,-17%,20%,50µM*,-13%,8%
Cc1oc(-c2ccc(-c3ccccc3)cc2)nc1CN(C)C1CCOC1 (centres undefined),203%,0%,-16%,0%,-1%
COC(=O)c1c(N2C(=O)CC(Sc3ccccc3C(=O)O)C2=O)sc(C)c1C (centres undefined),6%,-17%,4.5µM*,5%,-13%
Clc1ccc2c(SCC3CO3)c3ccccc3nc2c1 (centres undefined),x,x,x,x,1µM*
COc1cccc(NC(=O)Nc2nnc(CC(=O)Nc3ccccc3)s2)c1,11µM*,-4%,-6%,-6%,-15%
COc1ccc(C(=O)Nc2ccc(N3CCOCC3)cc2)cc1S(=O)(=O)N1CCOCC1,3%,x,6%,1%,1%
Cc1ccc(OC(=O)COc2ccccc2C)cc1,-20%,-23%,-4%,3%,-4%
COC(=O)c1cc(NC(=O)c2cc(-c3ccc(C(F)(F)F)cc3)oc2C(F)(F)F)ccc1N1CCOCC1,3%,-13%,-1%,3%,6%
C=CC(C1=CC(=O)C(OC)=CC1=O)c1ccccc1 (centres undefined),x,20µM*,x,x,x
CN(c1ccccc1)S(=O)(=O)c1cccc(C(=O)OCC(=O)NCc2ccco2)c1,-6%,11%,56µM*,2%,14%
CS(=O)(=O)c1nc(-c2ccc(F)cc2)cc(C(F)(F)F)n1,0%,1%,x,6%,-15%
Cn1cccc1CC(=O)N/N=C/c1ccc(C(C)(C)C)cc1,-30%,-4%,u,-3%,-19%
O=C(/C=C/c1ccco1)NCC(=O)N/N=C/c1ccc(Cl)cc1,-24%,4%,14µM*,4%,7%
CCOc1cc2c3c(c1)C1(C(=O)N3C(C)(C)CC2C)C(C#N)=C(N)N2C(=C1C#N)Nc1ccccc12 (centres undefined),13µM*,u,-2%,1%,-10%
Cc1ccc(NC2=CC(=O)C(=O)c3ccccc32)cc1,-12%,5.6µM*,-25%,-10%,u
COC(=O)CCCC1=CC2=C(c3ccccc3)C(=O)C(C)(OC(=O)C3CCCC3)C(=O)C2=CN1C1CCCCC1 (centres undefined),155%,u,20µM*,1%,1%
O=C(/C=C/c1ccco1)Nc1ccc(F)cc1,-24%,x,7.1µM*,-10%,x
O=c1[nH]cnc2c1ncn2C1OC(CO)C(O)C1O (centres undefined),x,-2%,x,x,10%
CCNC(=S)Nc1cc(OC)c(NC(=O)c2ccco2)cc1OC,-5%,-6%,u,-2%,9%
CCOc1ccc(OCCN2CCCCC2)cc1,-5%,-16%,5%,u,17%
Cc1cc(C(C)(C)C)oc1C(=O)N(CC(=O)NC1CCCC1)c1cccc(C(F)(F)F)c1,2%,0%,-13%,11%,6%
O=C(Nc1ccc2c(c1)OCO2)Nc1ccccc1F,-31%,x,0%,-2%,-21%
COc1cccc(F)c1C(=O)NC(=O)Nc1ccc2nc(C)oc2c1,-31%,u,32µM*,2%,0%
NC(=O)C1CCN(C(=O)/C=C/c2ccco2)CC1,-1%,-2%,7.9µM*,-5%,4%
SMILES,AmpC inh no detg,Giardia FBPA inh,Sm TGR block,AmpC detergent,RE007 growth inh
CN(C)c1ccc(CC2C(=O)Nc3ccccc32)cc1 (centres undefined),-16%,u,14µM*,0%,-12%
Cc1ccc(CN(C)C(=O)c2cccc(S(=O)(=O)N3CCCC3)c2)o1,1%,x,x,x,9%
Cc1ccccc1C(=O)NC1CCN(CC(=O)Nc2ccc(N(C)C)cc2)CC1,-1%,0%,40µM*,u,-2%
Cc1cccc2c1c1ccc3c(c1n2C)C(=O)C=CC3=O,-52%,u,2.5µM*,5%,x
O=C(CC1C(=O)NCCN1Cc1ccccc1C(F)(F)F)NC1CCCCC1 (centres undefined),60%,-11%,40µM*,-13%,2%
CCCn1c2ccccc2c2nc3ccccc3nc21,32%,-4%,11%,u,-17%
COc1ccccc1C(=O)Nc1ncc2c(n1)CC(c1ccco1)CC2=O (centres undefined),-12%,-22%,20µM*,u,6%
CC(C)N1CCC(N2CCN(Cc3ccc(-c4ccccc4Cl)o3)CC2CCO)CC1 (centres undefined),41%,u,8%,2%,1%
CC(C)NC(=O)/C(=C/c1ccco1)c1ccccc1,-13%,-3%,u,-9%,-18%
COC(=O)N1C(=O)[C@@](c2ccc(OC)cc2)(C(C)C)N1C(=O)OC,25%,2%,28µM*,3%,4%
O=C(OCC1OC(OC(=O)c2cc(O)c(O)c(OC(=O)c3cc(O)c(O)c(O)c3)c2)[C@@H](OC(=O)c2cc(O)c(O)c(OC(=O)c3cc(O)c(O)c(O)c3)c2)C(OC(=O)c2cc(O)c(O)c(OC(=O)c3cc(O)c(O)c(O)c3)c2)C1OC(=O)c1cc(O)c(O)c(OC(=O)c2cc(O)c(O)c(O)c2)c1)c1cc(O)c(O)c(OC(=O)c2cc(O)c(O)c(O)c2)c1 (some centres undefined),x,3.5µM*,x,x,x
C#CCOCCOCCOCCNc1nc(N2CCN(C(=O)[C@H](CCCCN)n3cc([C@@H](N)CC(C)C)nn3)CC2)nc(N2CCN(C(=O)[C@H](Cc3ccc(O)cc3)n3cc([C@@H](N)CC(C)C)nn3)CC2)n1,170%,0%,-6%,8%,4%
O=C(CN1CCCC1)Nc1cc(C(F)(F)F)ccc1Cl,-19%,5%,45%,u,11%
CCOC(=O)C1=C(C)OC(N)=C(C#N)C1c1cc2cc(C)ccc2nc1N1CCCCC1 (centres undefined),-12%,u,3.5µM*,-10%,4%
Cc1cc(C)n2nc(S(=O)(=O)N(C)Cc3ccccc3)nc2n1,-10%,10%,-20%,u,3%
CC1CC(C)CN(C(=O)C(C)N2CCN(S(=O)(=O)c3ccc(C(F)(F)F)cc3)CC2)C1 (centres undefined),x,x,x,x,15%
COc1ccc(C2(c3ccc(OC)cc3)NC(=O)N(CC(=O)NC(C)C)C2=O)cc1,2%,4%,7%,-13%,8%
O=C1C=CC(=O)c2c(O)c(Cl)c(Cl)c(O)c21,x,13µM*,x,x,x
COc1ccc(C[C@H]2c3cc(O)c(OC)cc3CC[N+]2(C)[O-])cc1O (some centres undefined),-28%,-6%,18µM*,1%,1%
Brc1ccccc1OCCCN1CCCCCC1,1%,u,-2%,2%,-10%
Cn1nc(C(C)(C)C)cc1C(=O)N1CCCCC1c1cc(C(=O)Nc2cccc3c2CCCC3)no1 (centres undefined),x,x,x,x,-5%
CCOc1ccc(C2C=C(c3ccccc3)Nc3ncnn32)cc1 (centres undefined),-21%,-2%,79µM*,-9%,x
NC(=O)c1c(NC(=O)CN2C(=O)CCC2=O)sc2c1CCCCC2,32µM*,-8%,3%,-2%,-4%
